Many of the other results were omitted from the sample, so hits are more common in it than they were.
TDP1 cell CPT – qHTS for Inhibitors of human tyrosyl-DNA phosphodiesterase 1 (TDP1): qHTS in cells in presence of CPT. chicken DT40 Tdp1-/-;hTDP1 cells + 20 nM CPT, ATP luminescence, 48 h. Potency, µM (series often up to 46.2 µM), inactives show top-dose activity change, negative = growth inhibition, actives largely listed as inhibitors. actives 12% (n = 420,000); further: potency means the concentration at half of the fitted maximal effect; nearly all actives have a fitted effect of over 55% in size
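Chicken DT40 Tdp1-/- cells stably complemented with human TDP1 were seeded at 400 cells/well in medium containing 20 nM camptothecin, exposed to pin-transferred compounds, and grown at 37 °C for at least 48 hr. Viability was read as ATP luminescence.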
12-LOX inh – Primary qHTS assay for inhibitors of human arachidonate 12S-lipoxygenase (ALOX12): Round 2 | Polyunsaturated fatty acid lipoxygenase ALOX12 (Homo sapiens), P18054 | purified 12hLO, xylenol orange hydroperoxide absorbance | Potency, µM (doses to about 108 µM), for the others: at the top dose activity change, negative = inhibition, most hits filed as inhibitors | actives 1.1% (n = 580,000) | AID 1671190, 2021; further: potency means the concentration at half of the fitted maximal effect
Target sequence (P18054 whole entry, looked up): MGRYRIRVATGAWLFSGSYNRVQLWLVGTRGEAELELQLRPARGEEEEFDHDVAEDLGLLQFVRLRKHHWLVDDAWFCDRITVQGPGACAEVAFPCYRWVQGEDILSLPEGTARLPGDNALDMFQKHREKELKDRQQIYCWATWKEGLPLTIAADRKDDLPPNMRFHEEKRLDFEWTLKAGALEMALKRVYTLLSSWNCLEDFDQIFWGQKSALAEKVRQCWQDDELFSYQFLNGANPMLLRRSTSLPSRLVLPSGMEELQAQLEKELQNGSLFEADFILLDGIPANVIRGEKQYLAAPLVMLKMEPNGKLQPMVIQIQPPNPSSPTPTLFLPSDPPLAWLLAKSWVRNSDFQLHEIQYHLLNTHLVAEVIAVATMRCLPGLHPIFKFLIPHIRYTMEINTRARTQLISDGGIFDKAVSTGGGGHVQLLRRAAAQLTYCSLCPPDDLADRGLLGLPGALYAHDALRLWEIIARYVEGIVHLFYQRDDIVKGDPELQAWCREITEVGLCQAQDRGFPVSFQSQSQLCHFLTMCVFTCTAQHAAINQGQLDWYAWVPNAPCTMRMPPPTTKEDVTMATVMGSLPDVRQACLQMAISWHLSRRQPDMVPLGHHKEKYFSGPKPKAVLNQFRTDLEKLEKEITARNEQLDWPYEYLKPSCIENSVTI
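Purified human 12hLO at 150 nM in 25 mM Hepes, 0.01% Triton X-100, pH 7.0, preincubated 15 min at room temperature with compound. Reaction started with 40 uM arachidonic acid, 30 min at room temperature. Hydroperoxide measured by Fe-xylenol orange, 573/405 nm absorbance ratio.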
TDP1 cell noCPT – qHTS for Inhibitors of human tyrosyl-DNA phosphodiesterase 1 (TDP1): qHTS in cells in absence of CPT. Potency, µM (doses to about 46.2 µM), for inactives: at the top dose activity change, negative = growth inhibition, actives largely listed as inhibitors. actives 15% (n = 420,000). AID 686978, 2013. DT40 Tdp1-/- hTDP1 cells, no CPT, ATP luminescence, 48 h; further: potency means the concentration at half of the fitted maximal effect; nearly all actives have a fitted effect of over 55% in size
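No-CPT arm: Tdp1-/-;hTDP1 DT40 cells (400/well) plus compounds, incubated ≥48 hr at 37 °C. Readout CellTiter-Glo luminescence.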
HT1080NT lethal – qHTS for induction of synthetic lethality in tumor cells producing 2HG: qHTS for the HT-1080-NT fibrosarcoma cell line; HT-1080-NT fibrosarcoma viability, CellTiter-Glo ATP luminescence, 48 h; Potency, µM (doses to about 46.1 µM), without a hit: at the top dose activity, negative = less viability, actives largely listed as cytotoxic; actives 1.6% (n = 360,000); AID 686970, 2013;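 further: NT is the 2HG producing partner of a matched IDH1 knockdown line; potency means the concentration at half of the fitted maximal effect; 0% = DMSO-treated cells and -100% = media-only wells without cells; nearly all actives have a fitted effect of over 55% in size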
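Toxicity toward the 2HG-producing NT line was scored as %Activity, normalised to DMSO and no-cell wells, from CellTiter-Glo luminescence after 48 hours' treatment.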
HT1080 IDH1KD tx – qHTS for induction of synthetic lethality in tumor cells producing 2HG: qHTS for the HT-1080-IDH1KD cell line; HT-1080 IDH1 knockdown viability, ATP luminescence, 48 h; Potency, µM (doses to about 46.1 µM), for inactives: at the highest dose activity, negative = toxicity, actives largely listed as cytotoxic; actives 2% (n = 360,000);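 further: potency means the concentration at half of the fitted maximal effect; 0% = DMSO wells and -100% = cell-free medium wells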
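Assay cells: HT-1080 with IDH1 knockdown, 750 per well, RPMI/5% FBS. Exposure: 48 h at 37 °C following 2 h pre-incubation. Read: CellTiter-Glo luminescence; fitted concentration-response, curve class assigned.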
IL1B secr inh – qHTS for Inhibitors of Inflammasome Signaling: IL-1-beta AlphaLISA Primary Screen | THP-1 LPS/ATP IL-1B secretion, AlphaLISA, 16 h; hits give low values | AID 743279, 2014 | activity change, % at 57.5 µM | actives 4.7% (n = 360,000); in the data active means activity change below about -50%; inconclusive means mostly about -30% to -49%
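Secreted IL-1B measured by AlphaLISA bead assay after 16 h compound exposure of THP-1 cells; compounds (final up to 57.5 uM) added 1 h before LPS (250 ng/mL) and ATP (1.25 mM) stimulation; lower signal means less secretion.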
* = called active by the depositor; ? = inconclusive; . = no result given; ! = a repeat was not active; [ ] = dose if it differs, or a comment. Unless noted, the call rests on the fitted dose curve; in most records, active means well fitted curve in the direction sought with a large enough effect; inconclusive means small, poorly fitted or top-dose-only effect, or another doubt; inactive means no such curve, though single readings can be large; an effect the other way counts as inactive or inconclusive. Unless noted, on the % scale 0 is the no-effect control and ±100 the full control effect.

SMILES | TDP1 cell CPT | 12-LOX inh | TDP1 cell noCPT | HT1080NT lethal | HT1080 IDH1KD tx | IL1B secr inh
O=Cc1cccn1-c1ccc(F)c(Cl)c1 | . | -4.5% | . | . | . | .
Cc1cccc(Nc2nnc(SCC(=O)NC3CCCc4ccccc43)s2)c1C (configuration not stated) | 14.6µM* | -12.1% | 8.2µM* | -24.7% | -21.0% | ?
COCC(=O)Nc1ccc(N2CCOCC2)c(S(=O)(=O)Nc2ccccc2OC)c1 | -18.8% | ? | ? | -4.0% | -4.9% | -2.4
CC(C)(C)C(=O)NCCC(=O)Nc1ccc2c(c1)CCC2 | . | -0.1% | . | . | . | .
O=C(c1cn(CCOc2ccccc2Cl)c2ccccc12)C(F)(F)F | . | -2.2% | . | . | . | .
Cn1ccnc1C(OC(=O)CC12CC3CC(CC(Br)(C3)C1)C2)C(F)(F)F (configuration not stated) | . | -11.8% | . | . | . | .
CC(C)Oc1ccc(CNC(=O)Cn2c(=O)oc3ccccc32)cc1 | ? | -12.3% | 16.4µM* | 10.9% | -0.7% | -3.7
Cc1ccc(-c2noc(CCC(=O)NCCCN3CCN(c4ccc(F)cc4)CC3)n2)cc1 | 6.51µM* | 0.0% | 7.31µM* | 23.1µM* | -11.8%[9.24 µM] | -67.9*
Cc1ccc(-c2noc([C@@H]3Cc4nc[nH]c4CN3C(=O)Nc3cccc(F)c3)n2)cc1 | . | 21.4%[176 µM] | . | . | . | .
CCNC(=O)CN(CCc1ccccc1)S(=O)(=O)c1ccc(OC)cc1 | ? | -24.5% | -28.4% | -6.5% | 10.3% | -4.6
COC(=O)[C@@]1(Cc2ccc(F)cc2)[C@H]2c3cc(C(=O)N(C)C)n(Cc4ccc(S(C)(=O)=O)cc4)c3C[C@H]2CN1C(=O)c1ccccc1 | 20.6µM* | -13.5% | ? | -12.0% | -16.2% | 0.0
CC1(C)CC(=O)C2=C(C1)OC(N)=C(C#N)C21C(=O)N(Cc2ccccc2Cl)c2ccccc21 (configuration not stated) | ? | 163.4% | 23.1µM* | -0.6% | 0.8% | 0.0
N=c1n(CCO)c2ccccc2n1CCOc1ccc(Cl)cc1Cl | 6.51µM* | ? | 5.8µM* | 20.6µM* | ? | -102.0*
O=C1NCCc2onc(-c3ccc(Br)cc3)c21 | ? | -1.6% | ? | 15.6% | 1.5% | -12.9
COc1ccc(-c2cc(=O)oc3cc(O)ccc23)cc1 | ? | -4.1% | 7.31µM* | -24.8% | ? | 17.1
O=C(CSc1ccc(Cl)cc1)OCC(=O)c1ccc2c(c1)OCCO2 | . | -0.9% | . | . | . | .
COc1ccc(N(C(=O)c2snc(C(N)=O)c2N)C(C(=O)NC2CCCCC2)c2ccc(C)o2)c(OC)c1 (configuration not stated) | 11.6µM* | -4.9% | 20.6µM* | -27.3% | -9.7% | -3.9
Cc1ncc(CO)c(CNc2ccc(Oc3ccccc3)cc2)c1O | 13µM* | 11.2% | 6.51µM* | -19.0% | ? | 4.2
S=C(NC1CCSc2ccccc21)NC1CC2CCC1C2 (configuration not stated) | . | -20.0% | . | . | . | .
CCN(CC)c1nc(N)c(C#N)c(CC#N)c1C#N | -23.8% | 5.1% | -19.2% | -4.3% | 1.9% | 48.3
COCc1cc(C)nc(OCC(=O)N/N=C/c2ccc(-c3cc([N+](=O)[O-])ccc3C)o2)c1C#N | ? | 0.0% | ? | 1.2% | -27.9% | -25.8
CCCCN(C(=O)c1ccc(N2CCCC2=O)cc1)c1c(N)n(CCCC)c(=O)[nH]c1=O | 2.0% | ? | -14.9% | 2.2% | -0.7% | -2.3
Cn1c(/C(C#N)=C/c2cccc(O)c2)nc2ccccc21 | 20.6µM* | -9.4% | ? | -7.9% | -19.4% | -61.5*
CCOc1ccc(CN(C)C(C)C(=O)Nc2ccc([N+](=O)[O-])cc2Cl)cc1OC (configuration not stated) | 16.4µM* | -10.9% | ? | -17.9% | -24.5% | 23.9
COc1ccc2sc(C)[n+](C)c2c1 | ? | ? | 18.4µM* | 17.0% | 10.5% | -13.5
SMILES | TDP1 cell CPT | 12-LOX inh | TDP1 cell noCPT | HT1080NT lethal | HT1080 IDH1KD tx | IL1B secr inh
COc1ccc(-c2cc(C(=O)N3CC(C)CC(C)C3)c3ccccc3n2)cc1OC (configuration not stated) | ? | -11.0% | ? | 0.0% | -0.8% | -14.4
CCn1cc(C(=O)N2CCc3ccccc32)c(=O)c2cc(S(=O)(=O)N3CCCCCC3)ccc21 | -20.0% | -2.1% | -11.5% | -7.7% | -0.2% | -13.0
COc1ccc(Cl)cc1NC(=O)CN(C)C(=O)c1ccc(C)s1 | 13.1% | 0.6% | -1.1% | -22.7% | -1.1% | 22.9
CCc1ccc(-n2nc(C)c3c(C(=O)N4CCN(c5cccc(Cl)c5)CC4)cc(C)nc32)cc1 | ? | -62.0% | 20.6µM* | . | . | .
Fc1ccc(SCCc2ccncc2)cc1 | ? | 6.0% | 18.4µM*! | 15.0% | 9.8% | 1.3
COC(=O)c1cc(OC(=O)c2ccccc2)cc(C(=O)OC)c1 | . | 16.5% | . | . | . | .
Cc1cc(C)cc(OCC(=O)N2N=C(c3cccnc3)CC2(O)C(F)(F)F)c1 (configuration not stated) | ? | -11.4% | ? | -13.5% | -21.6% | 12.4
COc1cccc(C(=O)NC(=S)Nc2ccc(Cl)c(C(=O)O)c2)c1 | -2.6% | ? | -5.8% | -0.1% | -0.3%[9.24 µM] | 33.2
O=C(OCc1nnc(-c2ccccc2)o1)c1cc(S(=O)(=O)N2CCOCC2)c(Cl)cc1Cl | 20.6µM* | 36.6% | 7.31µM* | -11.2% | ? | -101.2*
COc1ccc(C(=O)NNC(=S)NC(=O)c2ccc(F)cc2)cc1Br | ? | ? | ? | ? | ? | 81.1
O=C(Nc1cc(Cl)ccc1-n1cncn1)c1ccc([N+](=O)[O-])o1 | 7.31µM* | -3.1% | 10.3µM* | -21.9% | -21.6% | -65.1*
CCn1c2ccccc2c2cc(NC(=O)c3cc(OC)c(OC)c(OC)c3)ccc21 | 1.3µM* | 2.8%[57.4 µM] | 1.3µM* | 0.82µM* | 1.46µM* | 14.4
O=S(=O)(c1ccc(F)c(F)c1)N1CCN(Cc2ncc(-c3ccccc3)o2)CC1 | . | 14.4% | . | . | . | .
CC(C)OC(=O)C(C(=O)C(F)(F)F)c1cc(NS(=O)(=O)c2ccc3c4c(cccc24)C(=O)N3)ccc1O (configuration not stated) | 11.6µM* | -67.1% | ? | . | . | .
COc1cc(Nc2ccccn2)cc(C(=O)Nc2cccc(C(F)(F)F)c2)c1 | 16.4µM* | -47.6% | ? | ? | ? | -5.0

Source: PubChem
